Test results taken from PubChem BioAssay.
Activity calls are given as the source filed them.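 How the source made its calls, unless noted: active means inhibition above 20% together with a positive visual image hit; inconclusive means visual image hit but inhibition not above 20%; inactive means no visual image hit.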

Assays:
[1] = inhibitors of TNFa-induced NFkB p65 translocation, primary screen, imaging, HUVEC, MLSMR starter and 10KST1 sets (AID 438); details: HUVEC TNFa-induced p65 nuclear translocation; cell count: measured here: nuclei count (cytotoxicity indicator), at 2.08 µM; inhibition: at 2 µM, stronger effect = higher value, 0% TNFa-plus-vehicle, 100% no-TNFa wells;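 further: compound added about 3h40 before a 20 min TNFalpha stimulation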;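 on inhibition: signal is the nuclear over cytoplasmic p65 intensity ratio per well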
[2] = reduction of polyQ htt aggregates in cells – imaging, exon1htt(103Q)mCFP cells, high-content imaging, primary screen (AID 483;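 active means visual image review flags a hit and inhibition of aggregation exceeds 20%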;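 further: compound exposure lasted 3 days before fixation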;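 on nuclei count: percent of the per-plate median nuclei count of sample wells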); details: exon1htt(103Q)mCFP cell line, aggregate imaging, at 2 µM; inhibition of aggregation: stronger effect = higher value; nuclei count: measured here: cell count, toxicity
[3] = endothelial E-selectin expression blockers – imaging, HUVEC, immunofluorescence, MLSMR starter and 10KST1 sets, primary screen (AID 487;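 active means visually confirmed hit in the image check and inhibition above 20%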;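 on inhibition: signal is fraction of cell area covered by stained E-selectin grains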;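 on nuclei count: 100% = median nuclei count of all wells on the same plate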); details: HUVEC TNFalpha-induced E-selectin immunofluorescence imaging, at 2 µM; inhibition: stronger effect = higher value; nuclei count: measured here: cell number, toxicity
[4] = biological target: Voltage-gated potassium channel subunit beta-2 (Rattus norvegicus) (UniProt P62483); assay: inhibitors of rat Kvbeta2 reductase activity – biochemical, NADPH fluorescence, primary screen (AID 622;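 active means fluorescence slope higher than the sample average by over 3 SD, cut at about -0.22 in these data, passing the limit was not always enough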;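 further: slope of raw intensity against log time taken from 70 to 1610 s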); details: recombinant KvBeta, 4-cyanobenzaldehyde reduction, at 10 µM, stronger effect = higher value
[5] = biological target: Voltage-gated potassium channel subunit beta-2 (Rattus norvegicus) (UniProt P62483); assay: enhancers of rat Kvbeta2 NADPH turnover – biochemical, NADPH fluorescence, primary screen (AID 623;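 active means NADPH fluorescence slope more negative than the mean of all samples by about 3 SD, 99.7% confidence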;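 further: fluorescence intensity change per second fitted from 20 to 320 s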); details: Recombinant KvBeta, NADPH fluorescence decrease slope, 10 min; at 10 µM; stronger effect = lower value
[6] = biological target: Alpha-2C adrenergic receptor (Homo sapiens) (UniProt P18825); assay: compounds altering alpha2C-coupled GIRK flux – cell-based, HEK293 alpha2C/GIRK1/2, thallium flux, primary screen (AID 624;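 active means fluorescence slope after compound addition differing from the mean of all screened samples at 99.7% confidence, in either direction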;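 further: slope of fluorescence ratio to pre-addition baseline per second over 15 to 24 s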); details: thallium flux BTC fluorescence, at 10 µM, actives lie on both sides
[7] = blockers of RIG-like receptor reporter activation – cell-based, Sendai virus stimulus, luciferase, 10K MLSCN set, TLR/RLR signaling modifier project, primary screen (AID 602276;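 active means inhibition at or above 50% at 10 µM; inactive means inhibition below 50%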;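 further: firefly luciferase from ISG56 promoter only with Renilla not read in this screen; 0% = Sendai virus plus DMSO and 100% = medium plus DMSO without virus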); details: HEK293 RL24 IRF3 luciferase reporter, at 10 µM, stronger effect = higher value
[8] = TLR3 IRF3 reporter activation blockers – cell-based, poly I:C stimulus, luciferase, 10K MLSCN set, primary screen (AID 602277;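 active means inhibition of the reporter signal at or above 50%; inactive means inhibition below 50%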); details: HEK293-TLR3 RL24 IRF3 luciferase reporter, at 10 µM, stronger effect = higher value

Chain of Alpha-2C adrenergic receptor (Homo sapiens) (P18825 whole entry, looked up): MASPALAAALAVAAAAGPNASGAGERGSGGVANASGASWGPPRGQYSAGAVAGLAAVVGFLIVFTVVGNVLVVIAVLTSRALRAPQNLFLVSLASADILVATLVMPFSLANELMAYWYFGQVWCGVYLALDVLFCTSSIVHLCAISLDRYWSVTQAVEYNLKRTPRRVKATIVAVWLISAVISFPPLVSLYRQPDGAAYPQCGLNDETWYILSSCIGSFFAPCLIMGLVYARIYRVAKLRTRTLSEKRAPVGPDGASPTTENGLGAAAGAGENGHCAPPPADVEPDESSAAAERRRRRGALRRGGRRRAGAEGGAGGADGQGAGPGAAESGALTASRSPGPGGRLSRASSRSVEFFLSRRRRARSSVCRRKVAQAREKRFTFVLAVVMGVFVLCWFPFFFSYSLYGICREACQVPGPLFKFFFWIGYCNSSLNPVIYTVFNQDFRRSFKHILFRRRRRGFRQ
Chain of Voltage-gated potassium channel subunit beta-2 (Rattus norvegicus) (P62483 whole entry, looked up): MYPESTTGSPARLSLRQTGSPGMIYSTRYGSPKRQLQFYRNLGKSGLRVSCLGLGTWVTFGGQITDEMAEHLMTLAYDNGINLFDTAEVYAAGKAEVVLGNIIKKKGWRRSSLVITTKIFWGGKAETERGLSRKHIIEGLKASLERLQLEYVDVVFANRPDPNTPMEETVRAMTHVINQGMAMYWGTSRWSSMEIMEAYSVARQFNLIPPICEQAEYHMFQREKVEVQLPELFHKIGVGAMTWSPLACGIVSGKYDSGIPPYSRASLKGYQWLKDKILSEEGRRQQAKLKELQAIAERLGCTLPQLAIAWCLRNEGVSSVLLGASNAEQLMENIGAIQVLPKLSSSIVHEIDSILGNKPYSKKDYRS

Row | Compound | cell count [1] | inhibition [1] | inhibition of aggregation [2] | nuclei count [2] [%] | inhibition [3] | nuclei count [3] [%] | fluorescence slope [4] | NADPH fluorescence slope [5] | slope [6] | inhibition [7] | inhibition [8]
1 | Cc1cc(C)n(S(=O)(=O)c2cc(C(=O)O)c(Cl)cc2Cl)n1 | 432 | -0.5% (inactive) | -10.2% (inactive) | 110 | -83.9% (inactive) | 98.4 | -0.387 (inactive) | 4.4e-06 (inactive) | 0.00497 (inactive) | 13.3% (inactive) | 10.3% (inactive)
2 | CCc1ccc(NC(=O)C2CC(=O)N(C(C)C)C2)cc1 (centres undefined) | 346 | -6.8% (inactive) | 23.8% (inactive) | 92.5 | -6.6% (inactive) | 75.6 | -0.62 (inactive) | 2.5e-05 (inactive) | 0.00536 (inactive) | 7.09% (inactive) | 0.245% (inactive)
3 | CCN(CCCNS(=O)(=O)c1ccc2c(c1)oc(=O)n2C)c1cccc(C)c1 | 740 | -0.6% (inactive) | -22.6% (inactive) | 110 | -21.3% (inactive) | 102 | -0.574 (inactive) | 9.4e-07 (inactive) | 0.00612 (inactive) | 18.1% (inactive) | 32.9% (inactive)
4 | CN=Cc1cc(-c2ccccc2)sc1O | 330 | -2% (inactive) | -19.3% (inactive) | 126 | -90.3% (inactive) | 114 | -0.574 (inactive) | -1.5e-05 (inactive) | 0.00861 (inactive) | -23.3% (inactive) | -118% (inactive)
5 | COc1ccc2ccccc2c1CN1CCN(C)CC1 | 441 | -7.1% (inactive) | -14.9% (inactive) | 93.7 | -40.6% (inactive) | 123 | -0.444 (inactive) | -0.000107 (inactive) | 0.00594 (inactive) | 7.96% (inactive) | 27.9% (inactive)
6 | COc1ccccc1NC(=O)N(C1CCCC1)C1CCN(C(C)=O)CC1 | 830 | 18.5% (inactive) | -7% (inactive) | 98 | -61.6% (inactive) | 123 | -0.582 (inactive) | -3.7e-05 (inactive) | 0.00578 (inactive) | 12.4% (inactive) | 34.4% (inactive)
7 | CCCCn1c2c(c3ccccc31)CCc1nonc1-2 | 664 | -4% (inactive) | 8.5% (inactive) | 75.1 | -16.7% (inactive) | 100 | -0.601 (inactive) | 4.9e-06 (inactive) | 0.00755 (inactive) | -16.3% (inactive) | 13.4% (inactive)
8 | Cn1ccnc1SCC(=O)Nc1ccc2ccccc2c1 | 228 | 9.6% (inactive) | 13.5% (inactive) | 120 | -14.1% (inactive) | 105 | -0.519 (inactive) | -4.1e-05 (inactive) | 0.00777 (inactive) | 2.61% (inactive) | -32.6% (inactive)
9 | CCOC(=O)c1sc2nc(NC(=O)C(C)(C)C)sc2c1C | 600 | 16.7% (inactive) | -3.3% (inactive) | 112 | -25.6% (inactive) | 104 | -0.496 (inactive) | -2.5e-05 (inactive) | 0.00604 (inactive) | -20.5% (inactive) | -150% (inactive)
10 | O=C(c1c(Cl)nc2sccn12)N(C(=O)c1c(Cl)nc2sccn12)c1ccc(Cl)cn1 | 819 | 3.8% (inactive) | -20.1% (inactive) | 103 | -97.4% (inactive) | 126 | -0.465 (inactive) | 7.2e-06 (inactive) | 0.00593 (inactive) | -31.5% (inactive) | -77.8% (inactive)
11 | O=c1[nH]c(SCc2ccc(F)cc2)nc2c1cnn2-c1ccc(F)cc1 | 652 | -31% (inactive) | -8.4% (inactive) | 95.8 | -0.1% (inactive) | 110 | -0.57 (inactive) | 1e-05 (inactive) | 0.00683 (inactive) | -21.2% (inactive) | -12.1% (inactive)
12 | C=CCSC1=C(C#N)C(c2ccccc2C)CC(=O)N1 (centres undefined) | 556 | 2.1% (inactive) | -12.2% (inactive) | 94 | -48.8% (inactive) | 174 | -0.601 (inactive) | -1.1e-05 (inactive) | 0.00492 (inactive) | -5.91% (inactive) | -13.9% (inactive)
13 | O=C(CSCc1cnn(-c2ccccc2)c1-n1cccc1)NCC1CCCO1 (centres undefined) | 587 | -10% (inactive) | -10.3% (inactive) | 101 | -1.9% (inactive) | 121 | -0.581 (inactive) | -4.7e-05 (inactive) | 0.00606 (inactive) | 2.57% (inactive) | 15.3% (inactive)
14 | O=c1c(-c2ccccc2)coc2c(CN3CCOCC3)c(O)ccc12 | 335 | -2.5% (inactive) | -6.5% (inactive) | 108 | -116% (inactive) | 129 | -0.0601 (active) | 4.4e-06 (inactive) | 0.00553 (inactive) | -3.14% (inactive) | 10.1% (inactive)
15 | COc1cccc(-c2cc(C(F)(F)F)nc(NCc3ccco3)n2)c1 | 449 | 1.7% (inactive) | 28.6% (inactive) | 97.3 | -25.2% (inactive) | 94.3 | -0.469 (inactive) | -5.6e-06 (inactive) | 0.00562 (inactive) | -7.28% (inactive) | 19.1% (inactive)
16 | O=C(CN1CCN(Cc2ccc(F)cc2Cl)C1=O)NCCCN1CCOCC1 | 477 | 7% (inactive) | -27.6% (inactive) | 65.3 | -63.8% (inactive) | 99.9 | -0.523 (inactive) | -3.8e-05 (inactive) | 0.00757 (inactive) | 0.912% (inactive) | 36.5% (inactive)
17 | COCCNC(=O)CCc1nc(-c2ccccc2)no1 | 294 | -5% (inactive) | -9.3% (inactive) | 103 | -98.3% (inactive) | 123 | -0.504 (inactive) | 2.6e-05 (inactive) | 0.00646 (inactive) | 18.6% (inactive) | 16.3% (inactive)
18 | CC(C)Cn1c(CN2CCCCC2C)nc2c1c(=O)n(C)c(=O)n2C (centres undefined) | 693 | -10% (inactive) | 12.5% (inactive) | 93 | -25% (inactive) | 116 | -0.537 (inactive) | -1.5e-05 (inactive) | 0.00589 (inactive) | 2.69% (inactive) | 21.9% (inactive)
19 | CCc1nnc(NC(=O)CN2CCN(c3ccccc3OC)CC2)s1 | 287 | 6.2% (inactive) | -10% (inactive) | 102 | 3.6% (inactive) | 97.4 | -0.616 (inactive) | -2e-05 (inactive) | 0.00643 (inactive) | 7.27% (inactive) | 27.9% (inactive)
